Laboratory results: the emibetuzumab library of Makowski et al. (2022)
Some of the results follow. The hit rate among all sequences tested is not known here.

B1: VH:VL chains; a variant is named by its letters at X, in order (parent)
chain 1: QVQLVQSGAEVKKPGASVKVSCKASGYTFTDYXMHWVRQAPGQGLEWMGXVNPNXXXTTYNQKFEGRVTMTTDTSTSTAYMELRSLRSDDTAVYYCARXNXLDXWGQGTTVTVSS
chain 2: DIQMTQSPSSLSASVGDRVTITCSVSSSVSSIYLHWYQQKPGKAPKLLIYSTSNLASGVPSRFSGSGSGTDFTLTISSLQPEDFATYYCQVYSGYPLTFGGGTKVEIK

Variants of: B1
Experiment: yeast display scFab, FACS + sequencing
Settings: with MET
Procedure, shortened: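 Heavy-chain CDR mutant scFab yeast surface library, enriched by two magnetic rounds on HGFR-Fc-coated Protein A beads and then by FACS. Cells were labelled with 1 nM HGFR-Fc in PBSB with 1% milk and anti-Myc for 3 h at room temperature, and the top 50% antigen-positive cells were gated. Round-3 sorted and input populations were deep sequenced in two replicates. Antigen binding call: positive if a sequence occurred in both antigen-positive samples, negative if it occurred only in input.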

Row | Variant | antigen binding call
1 | DRGGDDVV | no binding
2 | YRARSAGY | binds
3 | DREEGAVY | no binding
4 | YRARSAVY | binds
5 | YRTRSAVY | binds
6 | SEARSAVY | no binding
7 | YRTKGAVY | binds
8 | SEREADWF | no binding
9 | VAGTGDWF | no binding
10 | AETKGDGA | no binding
11 | DGGRSAVF | no binding
12 | FRRTDFVA | no binding
13 | ARRGSDLA | no binding
14 | FRRGDAVA | binds
15 | FRRGSALA | binds
16 | FRRGSAVA | binds
17 | DRRGDAVA | no binding
18 | FREGSAVA | no binding
19 | DGGTNDGA | no binding

Row | Variant | antigen binding call
20 | DAAGADWY | no binding
21 | AAAGGSWS | no binding
22 | YRARGSWS | binds
23 | YRKGGSWS | binds
24 | DRKGGDWS | no binding
25 | VRTEDSWS | no binding
26 | YRGRSSWS | binds
27 | YRAAGSWS | binds
28 | VAEKGDGA | no binding
29 | YAEGGYGV chain 1 V68I | no binding
30 | DTTGSDWY | no binding
31 | VEGGGDVA | no binding
32 | SEARSDWF | no binding
33 | VAGTGDAA | no binding
34 | SATTDSVD | no binding
35 | YRAEGAWS | binds
36 | VRARGDVS | binds
37 | SEARSSWS | no binding
38 | VRAGGDVF | no binding

Row | Variant | antigen binding call
39 | YRARSAWS | binds
40 | YRKKTDWS | no binding
41 | VEKGGDVS | no binding
42 | YRARSSWS | binds
43 | SEARSAWS | no binding
44 | FAEGDDVA | no binding
45 | ATTGGDGV | no binding
46 | VGGTGSGY | no binding
47 | VTEGGDVY | no binding
48 | VEKGGDAA | no binding
49 | VTERDDAV | no binding
50 | YRARGAAS | binds
51 | YRARGAVS | binds
52 | YRARGSVS | binds
53 | DAATADSS | no binding
54 | YAATADSS | no binding
55 | VAATADSS | binds
56 | YAEESDGS | no binding
57 | STGEDDVY | no binding
